The results in this text go back to PubChem BioAssay (NCI).

This is part of a sample that, as a whole, favours compounds with a hit. Of some 79,000 tested, about 15% had one in any assay. A number with no mark means an inactive call. Activity calls are given as the source filed them. No stated cut-off is given here; in the data, active means growth inhibition above about 70%; inactive means the rest.

Test [1] in a line: NCI Yeast Anticancer Drug Screen. Data for the rad50 strain (AID 155).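 Further: 0% = growth of vehicle-only cultures of the same strain.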 Conditions: S. cerevisiae rad50 strain growth inhibition; at 50.0 µM; active compounds read high. An outline of the steps: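 Inhibition values express reduced yeast growth in compound-treated cultures relative to vehicle-treated controls.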
Test [2] is described as follows: NCI Yeast Anticancer Drug Screen. Data for the mec2-1 strain (AID 157). Conditions: S. cerevisiae mec2-1 strain, at 50.0 µM, active compounds read high. An outline of the steps:
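Vehicle-treated cultures served as reference for growth inhibition of compound-exposed mec2-1 yeast.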

The nature of test [3]: NCI Yeast Anticancer Drug Screen. Data for the sgs1 mgt1 strain (AID 161).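 Further: 0% = growth of cultures given vehicle only.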 Conditions: S. cerevisiae sgs1 mgt1 strain, at 50.0 µM, active compounds read high. Put shortly: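 Read-out: growth inhibition vs vehicle controls. Cells: mutant yeast strain deficient in DNA damage repair.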
Test [4] is described as follows: NCI Yeast Anticancer Drug Screen. Data for the cln2 rad14 strain (AID 165).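 Further: 0% = growth equal to vehicle treated cultures.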 Particulars: S. cerevisiae cln2 rad14 strain, at 50.0 µM, active compounds read high. Put shortly: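 Each compound was tested on cln2 rad14 yeast. Inhibition of growth was calculated against vehicle-exposed controls.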
Test [5] in a line: NCI Yeast Anticancer Drug Screen. Data for the bub3 strain (AID 167). Particulars: S. cerevisiae bub3 mutant strain, at 50.0 µM, active compounds read high. An outline of the steps:
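Steps: expose the mutant yeast strain to compound; grow alongside vehicle-treated cultures; measure growth; express inhibition against the vehicle cultures.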

Test [6] is described as follows: NCI Yeast Anticancer Drug Screen. Data for the mlh1 rad18 strain (AID 175). Conditions: S. cerevisiae mlh1 rad18 strain growth inhibition; at 50.0 µM; active compounds read high. Put shortly: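 Vehicle-treated cultures served as the reference for growth inhibition in a yeast strain carrying DNA damage repair alterations exposed to each compound.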

Take `Nc1cc(C(Br)(Br)Br)nc2ccccc12`: the growth inhibition in test [1] is 17.4%; in test [2] it was 7.45%; in test [3] it was 16.8%; in test [4], -0.2%; in test [5] it was -11%; in test [6], 31.8%.
`COc1ccc(C2OC3=Nc4cc(C)c(C)cc4NC3C2=O)cc1OC` (stereo unspecified): the growth inhibition was 15.7% in test [1]; -6.75% in test [2]; -6.15% in test [3]; -1.9% in test [4]; -23.4% in test [5]; 1.9% in test [6].
For the compound `Cc1cn(C2CC(OS(C)(=O)=O)C(COC(c3ccccc3)(c3ccccc3)c3ccccc3)O2)c(=O)[nH]c1=O` (stereo unspecified), the growth inhibition in test [1] is 30.9%; in test [2], 1.95%; in test [3], 16.6%; in test [4] it was -15.2%; in test [5] it was -0.9%; in test [6] it was 15.3%.
For `COc1cc(C2c3cc4c(cc3OC(O)C2C)OCO4)cc(OC)c1OC` (stereo unspecified), the growth inhibition in test [1] is -11.9%; in test [2], 4.85%; in test [3] it was 11.7%; in test [4] it was -46.6%; in test [5], 16.1%; in test [6], -4.15%.
Regarding `NC(=O)CS`, the growth inhibition was -14.3% in test [1]; -17.2% in test [2]; -21.8% in test [3]; -11.7% in test [4]; -14.1% in test [5]; -22.1% in test [6].
With `Cc1cc2nc(/C(C#N)=C/c3cc(Cl)cc(Cl)c3O)[nH]c2cc1C`, the growth inhibition in test [1] was 16.2%; in test [2] it was 22.4%; in test [3] it was 33%; in test [4], 28.1%; in test [5], 19.4%; in test [6] it was -3.35%.
As to `COC1OC2COC(c3ccccc3)OC2C(OC(C)=O)C1OS(=O)(=O)c1ccc(C)cc1` (stereo unspecified), the growth inhibition in test [1] was -2.7%; in test [2] it was 14.1%; in test [3], -5.35%; in test [4], 3.35%; in test [5] it was -4.65%; in test [6], 28.8%.
As for `COC1OC(COC(=O)c2ccccc2)C(OC(=O)c2ccccc2)C(OC(=O)c2ccccc2)C1OC(=O)c1ccccc1` (stereo unspecified), the growth inhibition was -1.3% in test [1]; -30.8% in test [2]; -13.6% in test [3]; -9.4% in test [4]; -29.8% in test [5]; -14.8% in test [6].
Take `CCC(C)OC(=O)C1C(=O)CC(c2ccccc2)C1c1ccccc1` (stereo unspecified): the growth inhibition in test [1] is -2.2%; in test [2] it was -8.4%; in test [3] it was -4.8%; in test [4] it was -1.45%; in test [5], 3.4%; in test [6] it was -6.35%.
Take `CCn1c2ccccc2n2c(=O)c3c(c(C#N)c12)CCCC3`: the growth inhibition in test [1] was 4.6%; in test [2], 13.2%; in test [3] it was -30.1%; in test [4], -8.6%; in test [5], -33.9%; in test [6], -18.5%.
For the compound `N#CCC(c1ccccc1)(c1ccccc1)c1ccccc1`, the growth inhibition in test [1] is 46.4%; in test [2] it was 34.8%; in test [3], 45.9%; in test [4], 37.1%; in test [5], 52.4%; in test [6] it was 39.6%.
In the case of `Cn1c(COC(=O)Nc2ccccc2)c(COC(=O)Nc2ccccc2)c2ccc3cc(Cl)c(Cl)cc3c21`, the growth inhibition in test [1] is 72.9% (active); in test [2], 78.8% (active); in test [3], 76.3% (active); in test [4] it was 81.2% (active); in test [5] it was 84.3% (active); in test [6], -44%.
With `O=[N+]([O-])c1ccc(OC(=S)N2CCOCC2)cc1`, the growth inhibition is -7.05% in test [1]; 9.3% in test [2]; -8.3% in test [3]; 0.15% in test [4]; -10.2% in test [5]; -0.65% in test [6].
Take `CNS(=O)(=O)c1ccc(C)cc1`: the growth inhibition in test [1] was 2.15%; in test [2] it was -6%; in test [3], 0.6%; in test [4], 3.25%; in test [5], 0.45%; in test [6], 0.35%.
Take `CN(CCCO)CCCO`: the growth inhibition in test [1] is 5.9%; in test [2] it was -2.4%; in test [3] it was 0.7%; in test [4] it was 3.35%; in test [5], 1.85%; in test [6] it was -0.85%.
Turning to `CN=C(N)SCCSC(N)=NC`, the growth inhibition in test [1] is -12.3%; in test [2] it was -18.2%; in test [3], 0.25%; in test [4], -13.5%; in test [5] it was 11.5%; in test [6], -5.15%.
For `O=C1Oc2ccccc2C(=O)C1=Ic1ccccc1`, the growth inhibition in test [1] is 31.3%; in test [2], 52.9%; in test [3], 73.6% (active); in test [4] it was 51.3%; in test [5], 38%; in test [6], 56%.
Consider `CCN(CC)CC(C)(C)C(=O)/C=C/c1ccc(OC)cc1`, for which the growth inhibition in test [1] was -3.7%; in test [2] it was -8.2%; in test [3], 7.35%; in test [4] it was -5.5%; in test [5] it was 0.05%; in test [6], -7.3%.
Consider `C/C(=N/Nc1ccc([N+](=O)[O-])cc1[N+](=O)[O-])C(CC(C(=O)Nc1ccccc1C)/C(C)=N\Nc1ccc([N+](=O)[O-])cc1[N+](=O)[O-])C(=O)Nc1ccccc1C` (stereo unspecified), for which the growth inhibition in test [1] was 18.4%; in test [2], 25.9%; in test [3], 4.9%; in test [4], 10.3%; in test [5] it was 8.75%; in test [6], 43.6%.
Regarding `C=C1C(=O)OC2C1C(OC(=O)/C(C)=C/C)CC(O)(CCl)C1C(O)C=C(C)C21O` (stereo unspecified), the growth inhibition in test [1] is 33.5%; in test [2], 14.6%; in test [3], 21.6%; in test [4] it was 20.8%; in test [5], 10.1%; in test [6] it was -51.1%.
Turning to `CCCC(=O)OC(CCC1CCCO1)CCC1CCCO1` (stereo unspecified), the growth inhibition in test [1] was 0.3%; in test [2], -14.9%; in test [3], 10.4%; in test [4], 23.9%; in test [5], -6.35%; in test [6] it was 19.6%.
As for `Cc1cn(C2CC(O)C(CO)O2)c(=O)[nH]c1=S` (stereo unspecified), the growth inhibition in test [1] is 9.05%; in test [2] it was -7.25%; in test [3], -3.5%; in test [4], -37.3%; in test [5], 14.2%; in test [6] it was 13.2%.
Consider `CCc1cc(C)cc(CC)c1N`, for which the growth inhibition in test [1] was 5.45%; in test [2] it was -14.2%; in test [3], -8.55%; in test [4], -24.6%; in test [5], 20.9%; in test [6] it was 3.8%.
As for `NC(CCC(N)C(=O)O)C(=O)O` (stereo unspecified), the growth inhibition is -25.4% in test [1]; -20.6% in test [2]; -25.2% in test [3]; -13.5% in test [4]; -13.1% in test [5]; -18.1% in test [6].
Take `O=C1NC(=O)C(c2ccc3c(c2)OCO3)N1` (stereo unspecified): the growth inhibition was -3.25% in test [1]; -10.6% in test [2]; -6% in test [3]; -30.9% in test [4]; -23.3% in test [5]; 7.05% in test [6].
Consider `O=C(/C=C/c1c(-c2ccccc2)[nH]c2ccccc12)c1cccc([N+](=O)[O-])c1`, for which the growth inhibition in test [1] was 43%; in test [2] it was 17.1%; in test [3], 42%; in test [4], 20.9%; in test [5], 19.9%; in test [6], 36.2%.
Consider `COc1ccc(C(O)c2ccc(OC)cc2)cc1`, for which the growth inhibition in test [1] was -10.8%; in test [2] it was -16.6%; in test [3] it was -23.9%; in test [4] it was 10.1%; in test [5], -22.3%; in test [6], -7.6%.
Turning to `COc1cccc(NC(=S)NNC(=S)NNc2ccccc2)c1`, the growth inhibition in test [1] was 59.4%; in test [2], 60.2%; in test [3] it was 70.3% (active); in test [4], 43%; in test [5] it was 65.2%; in test [6], 63.6%.
With `C=C1C2CC(OC(C)=O)C3(C)C(c4ccoc4)OC(=O)[C@@H](O)[C@]13OC1C[C@H](OC(C)=O)C(C)(C)[C@H](C(O)C(=O)OC)[C@]12C` (stereo partly specified), the growth inhibition was -11.8% in test [1]; -34.4% in test [2]; 2.4% in test [3]; 3.45% in test [4]; -8.1% in test [5]; 0.25% in test [6].
Turning to `O=[N+]([O-])c1ccc(NCn2c(=S)sc3ccccc32)cc1`, the growth inhibition was 13.7% in test [1]; -27% in test [2]; 11.4% in test [3]; 2.15% in test [4]; 2.8% in test [5]; 3.6% in test [6].
`Cn1c(=O)n2n(c1=O)[C@@H](c1ccccc1)[C@H]2c1ccccc1`: the growth inhibition in test [1] was 29.8%; in test [2] it was -45.4%; in test [3], -9.85%; in test [4] it was -5.85%; in test [5], 20.2%; in test [6], -59.3%.
As for `COC(=O)C(C(C)C(C)[N+](=O)[O-])=P(c1ccccc1)(c1ccccc1)c1ccccc1` (stereo unspecified), the growth inhibition in test [1] is 41.7%; in test [2], 3.4%; in test [3], 29.5%; in test [4] it was 11.2%; in test [5] it was -4.95%; in test [6] it was 10.8%.
For the compound `COc1ccc(C(=O)N=C(N)n2nc(C)cc2C)cc1`, the growth inhibition in test [1] was -37.8%; in test [2] it was -1.35%; in test [3], -1%; in test [4], -16.1%; in test [5], 31.9%; in test [6] it was -0.75%.
In the case of `CC1=NN(c2ccccc2)C(=O)/C1=C1\SC(c2ccccc2)(c2ccccc2)c2ccccc21`, the growth inhibition in test [1] is -29.4%; in test [2] it was 0.9%; in test [3] it was 1.8%; in test [4] it was 7.95%; in test [5] it was 23.2%; in test [6] it was -30.4%.
As to `COC(=O)CCC(=O)c1ccc(OC)cc1`, the growth inhibition in test [1] is 4.7%; in test [2] it was -6.5%; in test [3] it was 3.35%; in test [4], -0.95%; in test [5], 10.2%; in test [6], 2.45%.
Consider `c1ccc(-c2nnn(CCN3CCCCC3)n2)cc1`, for which the growth inhibition in test [1] was 33.1%; in test [2], 20.9%; in test [3] it was -3.9%; in test [4], 12.1%; in test [5], 34%; in test [6] it was 23.5%.
